Bioassay records: PubChem BioAssay, Johns Hopkins Ion Channel Center
KCNQ2 enhance = potentiators of rat KCNQ2 potassium channel | Potassium voltage-gated channel subfamily KQT member 2 (Rattus norvegicus), O88943 | B-score at 10 µM | 310,000 compounds, 0.54% hits | CHO-K1 KCNQ2, FluxOR thallium flux fluorescence; stronger effect = higher value;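 active = fluorescence ratio B-score at least 3 SD of library B-scores, with initial fluorescence B-score within 3 of them, cut at about 5.3 in these data; same plate scores as AID 2156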;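 note: B-score of peak minus minimum over baseline fluorescence ratio after K+ and Tl+ stimulus; positive B-score means potentiation of KCNQ2 with more thallium influx and brighter signal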
Target sequence (O88943 whole entry, looked up): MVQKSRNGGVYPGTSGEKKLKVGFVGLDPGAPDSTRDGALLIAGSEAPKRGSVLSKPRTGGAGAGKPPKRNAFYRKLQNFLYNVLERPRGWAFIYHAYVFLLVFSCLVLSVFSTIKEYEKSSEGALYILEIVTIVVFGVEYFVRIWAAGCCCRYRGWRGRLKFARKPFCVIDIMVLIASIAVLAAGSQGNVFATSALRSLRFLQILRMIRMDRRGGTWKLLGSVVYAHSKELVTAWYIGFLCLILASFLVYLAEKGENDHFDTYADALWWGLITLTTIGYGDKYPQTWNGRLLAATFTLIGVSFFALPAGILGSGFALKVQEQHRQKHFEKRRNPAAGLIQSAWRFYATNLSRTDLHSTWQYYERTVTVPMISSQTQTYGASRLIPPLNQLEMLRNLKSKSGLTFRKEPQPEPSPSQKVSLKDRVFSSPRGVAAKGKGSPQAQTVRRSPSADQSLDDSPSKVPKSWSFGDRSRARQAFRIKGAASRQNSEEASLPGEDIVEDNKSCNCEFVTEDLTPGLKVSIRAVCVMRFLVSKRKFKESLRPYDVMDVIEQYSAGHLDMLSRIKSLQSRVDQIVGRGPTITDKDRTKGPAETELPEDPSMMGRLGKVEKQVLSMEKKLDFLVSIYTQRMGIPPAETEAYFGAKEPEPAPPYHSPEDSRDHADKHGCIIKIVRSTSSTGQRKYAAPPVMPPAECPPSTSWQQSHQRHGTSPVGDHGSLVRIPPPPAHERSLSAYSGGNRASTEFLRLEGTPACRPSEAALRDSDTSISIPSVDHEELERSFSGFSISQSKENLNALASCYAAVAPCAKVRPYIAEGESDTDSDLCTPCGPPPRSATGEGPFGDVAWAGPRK
KCNQ2 inh = rat KCNQ2 potassium channel inhibitors, primary screen, cell-based, CHO-K1, FluxOR thallium flux, B-score; Potassium voltage-gated channel subfamily KQT member 2 (Rattus norvegicus), O88943; 20 min; stronger effect = lower value; B-score at 10 µM; 310,000 compounds, 1.1% hits;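 active = fluorescence ratio B-score at most minus 3 library SDs, with starting brightness B-score within 2 library SDs, cut at about -5.5 in these data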
Kir21 conf inh = mouse Kir2.1 channel blockers, retest, confirmation, cell-based, FluxOR thallium flux, duplicate | shares compounds with KCNQ2 enhance | Kir2.1-expressing cells, FluxOR thallium flux fluorescence; stronger effect = lower value | Tl flux remaining, % of negative control (stronger effect = lower value), % at 10 µM | 2,300 compounds, 41% hits | AID 2032, 2009;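 active = Primary-screen hit whose thallium flux fell at least 3 control SD below untreated wells in both duplicates, with normal baseline fluorescence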;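 note: 0% = blank wells without stimulus and 100% = stimulated no-compound controls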
HEK293 ctr = parental HEK293 activity in Kir2.1 inhibitor counter-screen. shares compounds with KCNQ2 enhance. parental HEK293 cells, FluxOR thallium flux fluorescence; 0% = unstimulated blank wells. FluxOR signal as % of negative control (100 = no effect), % at 10 µM. 2,300 compounds, 19% hits. AID 2105;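 active = dye signal at least 3 control SD above or below untreated wells in both duplicates, raw fluorescence within 3, either direction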;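 note: percent is based on the flux ratio of peak minus minimum fluorescence over baseline F0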
CHO-K1 Tl ctr = nonspecific thallium flux increase in parental CHO-K1, confirmation, counter-screen for KCNQ2 potentiator project, cell-based, FluxOR thallium flux, duplicate. shares compounds with KCNQ2 enhance. parental CHO-K1 cells, FluxOR thallium flux fluorescence; zero = vehicle mean+3SD, 100% = vehicle-minus-blank window. activity increase over 3SD of controls, % at 10 µM. 1,200 compounds, 43% hits;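 active = signal rise of at least 3 SD above the untreated control mean, in both duplicate wells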;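 note: counter screen of KCNQ2 potentiator hits so any rise reflects channel-independent effects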
KCNQ1 pot spec = human KCNQ1 channel potentiation off-target, confirmation, selectivity assay for KCNQ2 potentiator project, cell-based, CHO, FluxOR thallium flux. shares compounds with KCNQ2 enhance. CHO KCNQ1 stable, FluxOR thallium flux fluorescence; beyond 3SD, as % of vehicle-control signal. activation over 3SD threshold, % at 10 µM. 1,200 compounds, 28% hits. AID 2283, 2010;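 active = fluorescence ratio rise of at least 3 SD of vehicle wells above their mean, in both replicate wells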;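 note: 0% = vehicle mean plus 3 SD and 100% = vehicle minus unstimulated blank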
KCNQ2 pot conf = rat KCNQ2 channel potentiators, confirmation, cell-based, CHO, FluxOR thallium flux, duplicate; 1,200 compounds, 68% hits; AID 2287, 2010; shares compounds with KCNQ2 enhance; CHO-KCNQ2 cells, FluxOR thallium flux fluorescence; potentiation, less the hit threshold, % at 10 µM;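 active = fluorescence ratio rising 3 SD or more over the vehicle control mean in both replicates, plus primary screen hit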;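 note: peak minus minimum thallium fluorescence divided by baseline after K/Tl stimulus; 0% = vehicle mean plus 3 SD and 100% = vehicle minus unstimulated blank difference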
Kir21 spec = mouse Kir2.1 channel activation off-target, confirmation, selectivity assay for KCNQ2 potentiator project, cell-based, HEK293, FluxOR thallium flux. activity over 3SD threshold, % at 10 µM. shares compounds with KCNQ2 enhance. HEK293 Kir2.1, FluxOR thallium flux fluorescence. AID 2345, 2010. 1,200 compounds, 2% hits;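 active = fluorescence ratio rise of at least 3 SD above the vehicle-control mean, seen in both replicates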;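 note: 0% = vehicle mean plus 3 SD and 100% = vehicle minus no-stimulus blank window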
KCNQ2 W236L MoA = potentiators of retigabine-insensitive KCNQ2 W236L, mechanism study for KCNQ2 potentiator project, cell-based, rat KCNQ2 W236L, CHO, automated patch clamp | shares compounds with KCNQ2 enhance | automated patch clamp current | current increase over 3SD of negative controls (%), stronger effect = higher value, % at 25 µM | 940 compounds, 10% hits | AID 2558, 2010;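 active = current increase at least 3 SD of the untreated controls above them in both duplicate recordings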
* marks the source's active call; other numbers are inactive results; i = inactive; x = not tested or not shown. The list is not random: actives were taken first. Their share in the collection is about 1.6%.

SMILES	KCNQ2 enhance	KCNQ2 inh	Kir21 conf inh	HEK293 ctr	others
C[n+]1c(-c2ccccc2)cc(-c2ccc(O)cc2)cc1-c1ccccc1	0.44	i	x	x
COc1ccc(CCNCc2ccccc2F)cc1OC	1.9	i	x	x
O=C(c1ccc(F)cc1)C(Cc1ccccc1)N1CCCCC1 (stereo not drawn)	0.07	i	x	x
Cc1cccc(CN2CCN(c3ccc(Cl)cc3)CC2)c1	x	i	x	x
Oc1ccc(C2NCc3ccccc3-n3cccc32)cc1Cl (stereo not drawn)	0.53	i	59%*	i
S=C1NCCN1	0.31	i	x	x
C=C(CO)CC1CC(O)[C@]2(C)OC3CC4OC5C[C@]6(C)O[C@]7(C)CCC8OC9C[C@]%10(C)OC%11C(C)=CC(=O)OC%11CC%10OC9C[C@@H](C)C8OC7CC6O[C@]5(C)C/C=C\C4OC3CC2O1 (stereo partly drawn)	0.1	i	x	x
CC(NCc1ccc(Cl)cc1Cl)C(O)c1ccccc1 (stereo not drawn)	x	i	16%*	i
Cc1ccccc1-n1c(O)c(C(c2ccncc2)c2c(O)n(-c3ccccc3C)c(=O)[nH]c2=O)c(=O)[nH]c1=O	0.22	i	x	x
Clc1ccc(CNCCc2ccc3c(c2)OCO3)cc1	x	i	28%*	i
CCN(CC)c1ccc(CNCCc2ccccc2F)cc1	x	i	x	x
Cc1ccc(C(c2nnnn2Cc2ccccc2)N2CC=C(c3ccc(F)cc3)CC2)cc1 (stereo not drawn)	-5.7	-5.7*	x	x
COC[C@]12CN(C)C3C4[C@H](OC)[C@H]1C3([C@@H](OC)C[C@H]2O)[C@@H]1C[C@@]2(O)[C@H](OC(=O)c3ccccc3)[C@@H]1[C@]4(OC(C)=O)[C@@H](O)[C@@H]2OC	3.6	i	x	x
O=[N+]([O-])c1ccccc1-c1cc(-c2ccccc2)cc(-c2ccccc2)[n+]1Cc1ccccc1Cl	-7.4	-7.4*	22%*	i
Cc1c2cnn(CC(=O)N3CCC4(CC3)OCCO4)c(=O)c2c(C)n1Cc1ccc(F)cc1	2.2	i	x	x
COc1ccc(-n2nc(C(=O)NCC(=O)N3CCC4(CC3)OCCO4)c3ccccc3c2=O)cc1Cl	x	i	x	x
Cc1nn(Cc2ccc(Cl)cc2Cl)c(Cl)c1C(=O)Nc1ccc(OC(F)F)cc1	x	i	x	x
O=C1C(Cc2cnc[nH]2)NC(=S)N1c1ccccc1 (stereo not drawn)	0.01	i	x	x
CN(C)c1ccc(-[n+]2c(-c3ccccc3)cc(-c3ccccc3)cc2-c2ccccc2)cc1	-9.1	-9.1*	i	i
N=C1SCC(=O)N1Cc1ccccc1	1.3	i	x	x
CCCCC1C(=O)NC(=S)NC1=O	0.64	i	x	x
COc1ccc(CN2CCCC(C(=O)c3sccc3C)C2)cc1O (stereo not drawn)	0.95	i	56%*	i
COc1ccc(CCNCc2ccc(SC)cc2)cc1	x	i	x	x
COc1ccc(Br)cc1CNCCc1ccc2c(c1)OCO2	x	i	x	x
O=C1C(=O)c2ccccc2-c2ccccc21	6.2*	i	i	i	CHO-K1 Tl ctr=-5;KCNQ1 pot spec=-15;KCNQ2 pot conf=-2;Kir21 spec=-29;KCNQ2 W236L MoA=3.4%*
SMILES	KCNQ2 enhance	KCNQ2 inh	Kir21 conf inh	HEK293 ctr	others
Cc1[nH]c2ccc(OC(F)(F)F)cc2c1CCNCc1ccc(Cl)cc1	-7.7	-7.7*	16%*	i
O=C(CCCN1CCC2(CC1)C(=O)NCN2c1ccccc1)c1ccc(F)cc1	6*	i	i	i	CHO-K1 Tl ctr=5.3*;KCNQ1 pot spec=64*;KCNQ2 pot conf=17*;Kir21 spec=-40;KCNQ2 W236L MoA=i
CN1C(=O)N(C)C(=O)C2(Cc3cc(NC(=O)c4ccc(F)cc4)ccc3N3CCCC32)C1=O (stereo not drawn)	x	i	x	x
CC(Cc1ccccc1)N1C(=O)c2ccccc2C1=O (stereo not drawn)	x	i	x	x
O=c1cccc2n1CC1CC2CN(Cc2c(F)cccc2Cl)C1 (stereo not drawn)	0.97	i	x	x
COc1ccc(CNCCc2c[nH]c3ccccc23)c(OC)c1C	0.92	i	46%*	i
CCc1ccccc1NC(=O)CNC1CCCCC1	x	i	x	x
CC(=O)OC(C)(C)/C=C/C(=O)C(C)(O)C1[C@H](O)C[C@@]2(C)C3CC=C4C(CC[C@@H](O)C4(C)C)[C@]3(CO)C(=O)C[C@]12C (stereo partly drawn)	7.1*	i	i	i	CHO-K1 Tl ctr=-10;KCNQ1 pot spec=-22;KCNQ2 pot conf=9.0*;Kir21 spec=-38;KCNQ2 W236L MoA=i
Cc1nn(Cc2ccccc2)c(C)c1C(=O)OCC(=O)Nc1cc(S(C)(=O)=O)ccc1Cl	x	i	x	x
COc1ccc2c(C)c(CC(=O)N3C[C@H]4C[C@@H](C3)c3cccc(=O)n3C4)c(=O)oc2c1C	0.81	i	x	x
CON(C)C(=O)Nc1ccc(Cl)cc1	x	i	x	x
CC(C)(C#CCCCCC#CC(C)(C)[N+](C)(C)C)[N+](C)(C)C	1	i	x	x
COc1cccc(CNCCc2c[nH]c3ccccc23)c1	2.5	i	x	x
COc1cc(C)c(CNCCc2c[nH]c3ccccc23)cc1C	x	i	40%*	i
Cc1nc2ccccc2c(=O)n1/N=C/c1cc(Br)cc(Br)c1O	8.1*	i	i	i	CHO-K1 Tl ctr=11*;KCNQ1 pot spec=-15;KCNQ2 pot conf=-26;Kir21 spec=-33
COc1ccc(-n2c(O)c(C(C)=NCCc3c[nH]c4ccccc34)c(=O)[nH]c2=O)cc1	0.8	i	x	x
CCc1cc(=O)oc2c(C)c(OCC(=O)N3C[C@H]4C[C@@H](C3)c3cccc(=O)n3C4)ccc12	0.16	i	x	x
O=C(Nc1nc(-c2ccccc2)c(-c2ccccc2)s1)c1ccc(S(=O)(=O)N(CCCl)CCCl)cc1	1.8	i	x	x
O=c1[nH]sc2cc(F)ccc12	6.9*	i	x	x	CHO-K1 Tl ctr=-7;KCNQ1 pot spec=-16;KCNQ2 pot conf=0.2*;Kir21 spec=-56;KCNQ2 W236L MoA=56%*
Clc1ccc(C[n+]2c(-c3ccccc3)cc(-c3ccccc3)cc2-c2ccccc2)cc1	-7.2	-7.2*	17%*	i
CCC(C)C(=O)N[C@@H](c1ccccc1)[C@@H](O)C(=O)O[C@H]1C[C@@]2(O)[C@@H](OC(=O)c3ccccc3)C3[C@](C)(C(=O)[C@H](OC(C)=O)C(=C1C)C2(C)C)[C@@H](O)C[C@H]1OC[C@@]31OC(C)=O (stereo partly drawn)	x	i	x	x
CC1=CC2/C=C(\C)CCC(O)C(O)/C=C/C(=O)C23C(=O)NC(CC(C)C)C3C1C (stereo not drawn)	x	i	64%*	i
Cc1ccc(-c2cc(-c3ccccc3)cc(-c3ccccc3)[n+]2-c2ccccc2C(=O)O)cc1	x	i	x	x
CCCNC(=O)N1CCC2(CC1)OCCO2	x	i	x	x
CC(=O)c1ccc(-c2ccccc2)cc1	0.72	i	x	x
C=CCSc1nc2c(c(-c3ccsc3)c1C#N)CN(C)CC2	0.21	i	x	x
CCOC(=O)c1cncn1[C@H](C)c1ccccc1	x	i	x	x
